About 83,000 compounds went through this panel and 20% of them were active in at least one assay; those are over-represented in the sample as a whole.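 Treatment: one concentration, 48 hours, 96-well format. Scoring: percent growth, with anything below 10 considered active.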 Values without a mark were called inactive. Active and inactive are the calls of the source.
Columns and labels:
Test in all cases: NCI-60 one-dose screen, 48 h (100 = growth as untreated, 0 = no growth, -100 = all killed)
Conditions in all cases: 10 µM unless noted
[1] = test system: DU-145 prostate
[2] = test system: K-562 leukemia
[3] = test system: MALME-3M melanoma
[4] = test system: MDA-MB-231 breast
[5] = test system: RXF 393 renal
[6] = test system: SF-268 CNS
[7] = test system: SF-295 CNS
[8] = test system: SF-539 CNS
[9] = test system: UACC-257 melanoma
[10] = test system: M14 melanoma

| SMILES | growth [1] | growth [2] | growth [3] | growth [4] | growth [5] | growth [6] | growth [7] | growth [8] | growth [9] | growth [10] |
| --- | --- | --- | --- | --- | --- | --- | --- | --- | --- | --- |
| O=C(Nc1cccc(-c2ccc(N3CCOCC3)nn2)c1)Nc1cccc(C(F)(F)F)c1 | 80.5% | 46.1% | 89.5% | 80.1% | 81.5% | 91.2% | 52% | 89.1% | 69.7% | 63.1% |
| O=C1C(=O)N(Cc2ccc(-c3ccccc3)cc2)c2ccc(OC(F)(F)F)cc21 | 36.4% | 16.1% | 62.2% | 44.9% | 76.9% | 49.5% | 41.4% | -8.58% (active) | 72.7% | 44.8% |
| COc1c(B(O)O)cccc1-c1nc2c(F)cc3[nH]ncc3c2c2c1CCCC2 | 7.77% (active) | 11.3% | -15.1% (active) | 12.4% | -45% (active) | 12.3% | 7.58% (active) | -28.3% (active) | 20.3% | 11.3% |
| OCCn1cc(-c2nc(-c3c[nH]c4ncccc34)cs2)c2cc(F)ccc21 | 83.7% | 21.5% | 84.9% | 64.5% | 51.1% | 77% | 72.1% | 81.5% | 87.8% | 63.8% |
| COc1ccc(/C=N\Nc2nc(SCCC(C)C)nc(-c3ccc(OC)cc3)c2C#N)cc1 | 72.8% | 82% | 64.6% | 77.6% | 80.5% | 78.9% | 17.4% | 24.6% | 91.6% | 87.6% |
| Fc1ccc(CNc2c3ccccc3nc3ccccc23)c(F)c1 | 50.9% | 22.5% | 69.5% | 44.4% | 34.5% | 68.6% | 40.4% | 32.4% | 68.9% | 55.3% |
| CC(O)(c1ccccc1)C(c1ccccc1)C1CCCCN1 (stereo not given) | 103% | 95.6% | 97.5% | 93.9% | 106% | 99.6% | 99.8% | 96.5% | 96.2% | 92.3% |
| Cc1cc(N2CCCCC2)cc(C)c1-c1csc(NC(=O)c2ccncc2)n1 | 77% | 22.1% | 59.7% | 54.5% | 77.6% | 60% | 22.5% | 81.1% | 33.2% | 57.8% |
| N#CSc1c[nH]c2cccc(/C=C/C(=O)/C=C(/C=C/c3cccc4[nH]cc(SC#N)c34)OB(F)F)c12 | -69.4% (active) | -14.8% (active) | -52.8% (active) | -42.3% (active) | -77.6% (active) | 8.33% (active) | -4.04% (active) | -8.18% (active) | -50.6% (active) | -40.9% (active) |
| CC(C)(Sc1cc(C(C)(C)C)c(OC(=O)CCCC(=O)O)c(C(C)(C)C)c1)Sc1cc(C(C)(C)C)c(OC(=O)CCCC(=O)O)c(C(C)(C)C)c1 | 51.4% | 35.1% | 46.2% | 57.8% | 37.6% | 28.6% | 33.7% | 6.97% (active) | 46.7% | 45.5% |
| COc1cc(OC)c(/C=C/C(=O)c2c(OC)cccc2OC)c(OC)c1 | 6.79% (active) | 10.5% | 51.4% | 15% | -60.8% (active) | 32% | 1.38% (active) | -11.4% (active) | 43.6% | -44.3% (active) |
| O=CN1N=C(c2cccc(Nc3ccnc4cc(Cl)ccc34)c2)CC1c1ccccc1 (stereo not given) | 6.74% (active) | 18.3% | 53.2% | 7.27% (active) | -5.98% (active) | 36.9% | 2.56% (active) | -7.47% (active) | 66.9% | 23.6% |
| COc1ccc2c(c1)CC[C@H](O)/C2=C/c1cc(OC)c(OC)c(OC)c1 | 0.0757% (active) | 8.97% (active) | 64% | 14.5% | 15.5% | 27.1% | 8.44% (active) | -5.68% (active) | 47.3% | 6.27% (active) |
| Nc1ncnc2c1C(c1ccccc1)c1ccc3ccccc3c1O2 (stereo not given) | 99.8% | 70% | 110% | 89.1% | 104% | 84.7% | 88% | 90.7% | 79.7% | 95.8% |
| CCNCCNc1cc(C2CCCCC2)c(C#N)c2nc3ccccc3n12 | 32.6% | -38.8% (active) | -72.4% (active) | -48.7% (active) | -81.1% (active) | 22.3% | -53.5% (active) | -88.8% (active) | -67.2% (active) | -66% (active) |
| CCOC(=O)c1ccc2c(c1)nc(-c1ccccc1)n2C1CCCCC1 | 105% | 73.1% | 112% | 102% | 112% | 108% | 94.4% | 104% | 78.2% | 88.3% |
| COc1ccc2c(c1OC)CO[C@@H]2[C@H]1c2c(cc3c(c2OC)OCO3)CCN1S(=O)(=O)c1cn(C)cn1 | 11.1% | 10.7% | 45.6% | 30.4% | -27.9% (active) | 40.8% | 14.5% | -14.2% (active) | 56.2% | 3.48% (active) |
| CN(/C(N)=N/N=C/c1c2ccccc2cc2ccccc12)C1CCCCC1 | 57.6% | 12.9% | 39.8% | 59.9% | 48.1% | 72.4% | 45.7% | 73.9% | 64.3% | 37.7% |
| Cc1ccc2c(n1)C(=O)C(Br)=C(CC(C)C)C2=O | 109% | 33.8% | 99.7% | 91.4% | 102% | 96.2% | 102% | 97.7% | 85.1% | 102% |
| CCOCCNC1=C(Cl)C(=O)c2ccccc2C1=O | 76.3% | 91.8% | 106% | 116% | 123% | 101% | 95.1% | 121% | 98.2% | 110% |
| COC(=O)c1nc(-c2ccccc2)oc1S(=O)(=O)Cc1ccccc1 | 109% | 2.87% (active) | -78.7% (active) | 85.2% | 96.8% | 93.1% | 103% | 100% | 85.1% | 48% |
| COc1ccc(-c2cc(-c3cc(OC)c(OC)c(OC)c3)c(C#N)c(=O)n2CCCCC(=O)NO)cc1 | 64.1% | 32.6% | 33.1% | 55.6% | 53.1% | 87.9% | 78.7% | 57.7% | 71.7% | 56.9% |
| O=C1C(Cl)=C(Nc2ccc(S(=O)(=O)N3CCOCC3)cc2)C(=O)c2ccccc21 | 101% | 6.71% (active) | 71.6% | 31.3% | 56.4% | 78.3% | 99.7% | 2.06% (active) | 66.4% | 44.2% |
| Cn1cc(-c2ccc3nc(-c4ccc(CC(=O)ONc5cc(C(C)(C)C)on5)cc4)cnc3c2)cn1 | 35.1% | 10.3% | 22.4% | 39.1% | 28.8% | 33.5% | 38.1% | 17% | 39.8% | 18.7% |
| COc1ccc(OC)c(-c2nc(SCC(=O)c3ccc(C#N)cc3)[nH]c(=O)c2C#N)c1 | 99.6% | 111% | 97.8% | 101% | 105% | 93.3% | 99.5% | 93.8% | 99.9% | 91.7% |
| O=C(Nc1nc2ccccc2s1)c1ccc(F)cc1 | 108% | 90% | 96.2% | 95.5% | 107% | 114% | 103% | 102% | 108% | 110% |

Reference: PubChem BioAssay (NCI)
